Compound activity from PubChem.
Only some compounds are listed: those with a hit (about 4.1% of all), similar ones and a draw of the others.
TIM10 inh: growth inhibitors of TIM10 yeast strain; 1.4% of 330,000 active; S. cerevisiae TIM10 strain growth, BacTiter-Glo luminescence, 24 h; inhibition, % at 10 µM;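 active means inhibition of 40% or more at the single tested concentration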;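 further: wild-type TIM10 isogenic control strain grown at permissive 25 °C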
tim23-1 inh: growth inhibitors of tim23-1 mutant yeast. AID 463212. inhibition, % at 20 µM. 1.3% of 330,000 active. S. cerevisiae tim23-1 growth, BacTiter-Glo luminescence, 24 h;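 active means growth inhibition of the mutant yeast at or above 50%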;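 further: temperature-sensitive mutant grown at 25 °C; plate controls were DMSO-treated mutant yeast for no effect and medium wells lacking yeast for full effect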
NLRP3 yeast inh: inhibitors of NALP3 inflammasome in yeast; Yeast reconstituted NLRP3/ASC/caspase-1, beta-gal luminescence, 24 h; inhibition, % at 10 µM; 0.39% of 330,000 active;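 active means inhibition of 50% or more; inactive means inhibition below 50%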;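 further: plate controls were induced DMSO wells for no effect and uninduced yeast grown without galactose for full effect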
tim10-1 inh: growth inhibitors of tim10-1 mutant yeast; S. cerevisiae tim10-1 ts strain growth, BacTiter-Glo, 24 h; inhibition, % at 20 µM; 2.2% of 330,000 active;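 active means inhibition of at least 40%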;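 further: mutant grown at 25 °C; 0% = DMSO wells with yeast and 100% = wells holding no yeast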
PfHsp90 set2: reduces growth (ATP signal) of yeast expressing P. falciparum Hsp90. 0.32% of 310,000 active. S. cerevisiae expressing PfHsp90, BacTiter-Glo ATP, 48 h; yeast lacking PDR1 and PDR3 efflux regulators. inhibition, % at 9.4 µM;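 active means every replicate shows inhibition above about 80%, whatever the replicate mean, limit read from the data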;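 further: 0% = DMSO neutral controls and 100% = 20 µM radicicol positive controls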
NALP1 inh: NALP1 inhibition | S. cerevisiae NALP1/ASC/caspase-1 growth, X-gal OD620, 72 h | inhibition, % at 10 µM | 0.61% of 280,000 active | AID 2071; in the data active means inhibition mostly above about 24%, no sharp cut-off; inactive means mostly below about 32%
tim10-1 conf: confirmation of tim10-1 mutant yeast growth inhibitors; shares compounds with tim10-1 inh; S. cerevisiae tim10-1 ts strain growth, BacTiter-Glo, 24 h; inhibition, % at 20 µM; 56% of 7,400 active; AID 463213;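 active means inhibition of yeast growth at or above a set limit in either of two repeat tests at 20 µM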;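 further: tim10-1 mutant grown at permissive 25 °C to find synthetic lethal compounds; 0% = DMSO yeast wells and 100% = medium wells without yeast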
Starred values were filed as active, the others as inactive.

`Oc1ccccc1-c1csc(-c2ccccc2)n1` gave TIM10 inh 11.7, tim23-1 inh 19.2, NLRP3 yeast inh 20.2, tim10-1 inh 46.3*, PfHsp90 set2 4.8, NALP1 inh -3.2 and tim10-1 conf 37.1*.
`Cc1onc(-c2ccc3c(c2)OCO3)c1-c1ccc2[nH]ccc2c1` gave TIM10 inh -12.5, tim23-1 inh -6.5, NLRP3 yeast inh 17.3, tim10-1 inh 53.8*, PfHsp90 set2 -18.8, NALP1 inh -1.9 and tim10-1 conf 39.5*.
For CN1CCN(c2nc(-c3ccccc3)c3cc(Cl)ccc3n2)CC1 the results were TIM10 inh 37.4, tim23-1 inh 26.5, NLRP3 yeast inh 13.1, tim10-1 inh 42.0*, PfHsp90 set2 -109.4, NALP1 inh -0.9 and tim10-1 conf 17.6.
`Cc1nc(Nc2nc(-c3ccccc3)cc(=O)[nH]2)nc2ccccc12` gave TIM10 inh 29.7, tim23-1 inh 10.3, NLRP3 yeast inh 37.0, tim10-1 inh 42.6*, PfHsp90 set2 -4.4 and tim10-1 conf 8.1.
For Cc1cc(C)c(S(=O)(=O)N2CCCCC2CCNC(=O)C(=O)NCc2ccco2)c(C)c1 (stereo not drawn) the results were TIM10 inh 13.5, tim23-1 inh 28.1, NLRP3 yeast inh 12.2, tim10-1 inh 22.4 and PfHsp90 set2 -5.9.
Brc1ccc(Oc2nnnn2-c2ccccc2)cc1 was read as TIM10 inh 9.9, tim23-1 inh 47.6, NLRP3 yeast inh -3.3, tim10-1 inh 43.7*, PfHsp90 set2 -11.8, NALP1 inh -30.8 and tim10-1 conf 35.2*.
Screening N#Cc1ccc(N2Cc3ccccc3C2=NC(=O)c2cccs2)cc1 returned TIM10 inh 21.4, tim23-1 inh 40.0, NLRP3 yeast inh 15.2, tim10-1 inh 51.3*, PfHsp90 set2 1.2, NALP1 inh 28.6 and tim10-1 conf 38.8*.
O=C(CC(Sc1ccc(Br)cc1)C(=O)O)c1ccc(F)cc1 (stereo not drawn) was read as TIM10 inh 11.9, tim23-1 inh 29.2, NLRP3 yeast inh 3.7, tim10-1 inh 42.0*, PfHsp90 set2 -13.1, NALP1 inh -6.5 and tim10-1 conf 25.4.
For Cc1ccc(N(CC(=O)Nc2cc(C)cc(C)c2)S(=O)(=O)c2c(C)noc2C)cc1 the results were TIM10 inh 29.2, tim23-1 inh 27.8, NLRP3 yeast inh 11.6, tim10-1 inh 36.1, PfHsp90 set2 5.3 and NALP1 inh -0.1.
Screening O=C(COC(=O)c1ccc([N+](=O)[O-])o1)NCc1ccc(F)cc1 returned TIM10 inh -210.7, tim23-1 inh -47.3, NLRP3 yeast inh 14.1, tim10-1 inh -180.7 and PfHsp90 set2 -28.5.
`CC1CCN(C(=O)c2ccc3c(c2NCCO)C(=O)c2ccccc2C3=O)CC1` gave TIM10 inh 22.5, tim23-1 inh 39.9, NLRP3 yeast inh 9.8, tim10-1 inh 42.1*, NALP1 inh 4.3 and tim10-1 conf 27.8.
`CCCn1ncc(CN2CCC(n3nccc3NC(=O)c3ccccc3Cl)CC2)c1C` gave TIM10 inh -6.7, tim23-1 inh -14.6, NLRP3 yeast inh 12.8, tim10-1 inh -1.7, PfHsp90 set2 2.0 and NALP1 inh 23.0.
Screening Cc1cc(OCc2cc(C(=O)N(C)C(C)c3ccccn3)no2)cc(C)c1Cl (stereo not drawn) returned TIM10 inh 13.5, tim23-1 inh 27.3, NLRP3 yeast inh 10.3, tim10-1 inh 41.5*, PfHsp90 set2 -14.7, NALP1 inh 2.5 and tim10-1 conf 11.9.
Screening CC(C)c1ccc(N(C(=O)c2snc(C(N)=O)c2N)C(C(=O)NC2CCCC2)c2ccncc2)cc1 (stereo not drawn) returned TIM10 inh -1.2, tim23-1 inh -3.5, NLRP3 yeast inh 20.2, tim10-1 inh -4.0, PfHsp90 set2 -23.5 and NALP1 inh 1.4.
Cc1cc(NC(=O)c2oc3ccccc3c2C)ccc1-n1cnnn1 was read as TIM10 inh 34.9, tim23-1 inh 37.9, NLRP3 yeast inh 28.0, tim10-1 inh 41.8*, PfHsp90 set2 9.0, NALP1 inh 8.5 and tim10-1 conf -2.9.
